SMILES strings stand for the structures. A number with no mark means an inactive call.

The assay has as its system Vero E6 infected with SARS-CoV-2. Put plainly: inhibition of SARS-CoV-2 cytopathic effect; higher = more antiviral protection, active = above 15. The conditions noted are these: 1 nM; 48 h. In general terms: Damage to the host cells serves as the signal in cytopathic effect assays.
Regarding `C=CCc1cccc(/C=N/NC(=O)CN2CCN(Cc3ccccc3)CC2)c1O`, the “inhibition of SARS-CoV-2 cytopathic effect” value (“inhibition” below) is 0.07%.
On to `Cc1c(C(N)=O)cc([N+](=O)[O-])cc1[N+](=O)[O-]` [dinitolmide], for which the “inhibition” value is -1.43%.
Under `CNC1CCCN(c2c(F)cc3c(=O)c(C(=O)O)cn(C4CC4)c3c2OC)C1` (configuration not stated) [balofloxacin] stands -2.96%.
Under `CC1=NN(c2ccc(C)c(C)c2)C(=O)/C1=N\Nc1cccc(-c2cccc(C(=O)O)c2)c1O` [eltrombopag] stands 2.51%; under `O=C(NCCCN1CCOCC1)c1ccc(Cl)cc1` [eprobemide], 0.75%.
Regarding `O=c1c(O)c(-c2ccc(O)cc2)oc2cc(O)cc(O)c12` [kaempferol], the “inhibition” value was -3.6%.
Next, `CCCCCCCCCCCCCCCCCCN(CCCCCCCCCCCCCCCCCC)CCCN(CCO)CCO` [avridine]: -9.9%; `O=C1NC(=O)c2c1c1c3ccccc3[nH]c1c1[nH]c3ccccc3c21` [arcyriaflavin-a]: -5.59%.
For the molecule `CC(=O)OC[C@H]1O[C@@H](n2ccc(=O)[nH]c2=O)[C@H](OC(C)=O)[C@@H]1OC(C)=O` [uridine-triacetate], the “inhibition” value was -1.68%.
On to `O=C(NC1CCOCC1)c1ccc(-c2cc(-c3c[nH]nc3-c3ccccn3)ccn2)cc1`, for which the “inhibition” value was 1%.
As for `O=C(NCC1CCCCN1)c1cc(OCC(F)(F)F)ccc1OCC(F)(F)F` (configuration not stated) [flecainide], the “inhibition” value is -1.39%.
For the molecule `O=C1Nc2ccccc2/C1=C1/Nc2ccccc2C1=O` [indirubin], the “inhibition” value is -0.6%.

Source of the values: the supplement of paper PMC13380429.
